The full list was thinned out, with hits kept by preference.
PglD DTNB: C. jejuni PglD acetyltransferase inhibitors, primary screen, biochemical, DTNB colorimetric, single point; UDP-N-acetylbacillosamine N-acetyltransferase PglD (Campylobacter jejuni); actives 0.098% (n = 360,000); inhibition, % at 12.5 µM; purified PglD enzyme, DTNB colorimetric CoA detection; in the data active = inhibition above about 16%, passing the limit was not always enough
ALR inh: inhibitors of human ALR sulfhydryl oxidase, primary screen, biochemical, H2O2 detection, HRP-luminol luminescence, single point; inhibition, % (test concentration not listed); FAD-linked sulfhydryl oxidase ALR (Homo sapiens), P55789; actives 3.8% (n = 290,000); purified ALR, DTT oxidation; AID 485317, 2010;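 active = mean replicate inhibition above about 79%, with every replicate also reaching it, limit read from the data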
PDI inh: inhibitors of human PDI, primary screen, biochemical, turbidity, single point, plate reader; Protein disulfide-isomerase (Homo sapiens), P07237; PDI insulin aggregation turbidity, A650, 90 min; inhibition, % at 10 µM; actives 0.052% (n = 350,000); AID 588391, 2011;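 active = mean inhibition across replicates of 30% or more, whatever share of single replicates reach that level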
NRP1-CendR mod: modulators of CendR peptide binding to NRP-1, primary screen, biochemical, fluorescence polarization, uHTS | Neuropilin-1 (Homo sapiens), O14786 | FAM-RPARPAR peptide binding to NRP-1 | inhibition, % at 25 µM | actives 0.85% (n = 360,000) | AID 602438, 2012;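 active = inhibition or corrected inhibition above about 18%, plus a signal ratio from 0.5 to 1.5, limit read from the data, passing the limit was not always enough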
Target sequence (O14786 whole entry, looked up): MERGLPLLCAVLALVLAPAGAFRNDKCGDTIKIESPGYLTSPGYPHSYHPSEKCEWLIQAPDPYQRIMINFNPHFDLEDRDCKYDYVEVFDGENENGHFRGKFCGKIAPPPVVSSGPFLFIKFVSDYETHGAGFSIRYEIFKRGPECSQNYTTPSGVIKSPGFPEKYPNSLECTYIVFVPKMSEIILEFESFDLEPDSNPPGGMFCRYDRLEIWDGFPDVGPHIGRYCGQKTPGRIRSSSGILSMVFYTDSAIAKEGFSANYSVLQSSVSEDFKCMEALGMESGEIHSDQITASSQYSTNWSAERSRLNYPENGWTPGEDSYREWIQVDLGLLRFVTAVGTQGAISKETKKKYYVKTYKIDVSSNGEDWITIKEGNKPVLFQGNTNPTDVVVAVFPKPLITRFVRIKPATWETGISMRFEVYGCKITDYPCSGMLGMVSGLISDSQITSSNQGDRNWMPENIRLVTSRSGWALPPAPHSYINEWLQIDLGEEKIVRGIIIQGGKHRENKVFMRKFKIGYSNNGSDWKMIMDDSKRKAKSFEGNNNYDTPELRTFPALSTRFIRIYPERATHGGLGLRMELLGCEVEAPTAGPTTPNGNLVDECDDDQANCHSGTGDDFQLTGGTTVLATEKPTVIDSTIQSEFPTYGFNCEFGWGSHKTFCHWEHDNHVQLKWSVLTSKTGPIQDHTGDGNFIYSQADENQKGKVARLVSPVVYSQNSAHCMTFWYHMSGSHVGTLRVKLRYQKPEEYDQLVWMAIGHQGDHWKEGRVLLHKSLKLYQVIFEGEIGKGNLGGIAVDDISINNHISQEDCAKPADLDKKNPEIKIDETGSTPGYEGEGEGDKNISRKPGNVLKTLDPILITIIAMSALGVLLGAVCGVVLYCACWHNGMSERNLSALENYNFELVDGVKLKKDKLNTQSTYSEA
ERp5 block: inhibitors of ERp5-driven insulin aggregation, primary screen, biochemical, turbidity, absorbance 650 nm, single point | inhibition, % at 9.99 µM | AID 651711, 2012 | 90 min | actives 0.05% (n = 350,000) | Protein disulfide-isomerase A6 (Homo sapiens), Q15084;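 active = mean replicate inhibition above about 25%, with every replicate also reaching it, limit read from the data, passing the limit was not always enough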
ARNT TACC3 PPI: disruptors of ARNT/TACC3 protein interaction, primary screen, biochemical, AlphaScreen, single concentration; Transforming acidic coiled-coil-containing protein 3 (Homo sapiens), Q9Y6A5; AlphaScreen His-ARNT PAS-B/GST-TACC3 binding, luminescence; TACC3 fragment carries E629A point mutation; inhibition, % at 9.99 µM; actives 0.66% (n = 390,000);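 active = mean inhibition of replicates at least 50% and at least half of replicates each reaching 50%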
Numbers stand for hits; . = inactive; / = not tested or not shown.

SMILES	PglD DTNB	ALR inh	PDI inh	NRP1-CendR mod	ERp5 block	ARNT TACC3 PPI
O=c1[nH]c(=S)[nH]c2sccc12	/	97	.	.	.	.
O=C(Cc1ccccc1)N1CC(=O)N2[C@H](C1)[C@@H](c1ccc(-c3ccccc3)cc1)[C@@H]2CO	/	/	/	/	.	/
CN(C)c1ncnc2c1ncn2C1OC(CO)C(O)C1O (stereo unspecified)	.	.	.	.	/	.
Fc1ccc(Nc2nnc(-c3ccncc3)s2)cc1Cl	.	/	.	35	.	/
COCCn1c(SCC(=O)c2ccccc2)nc2c(c1=O)SC(C)C2 (stereo unspecified)	.	99	.	.	/	.
Cc1noc(C)c1C(=O)N(C)C[C@H]1OCc2ccccc2-c2ccccc2C(=O)N([C@H](C)CO)C[C@@H]1C	.	/	/	/	.	.
O=c1n(CCCN2CCN(c3cccc(Cl)c3)CC2)nc2ccccn12	.	93	.	.	.	.
Cn1cc(C(=O)c2ccc(Cl)cc2Cl)cc1C(=O)N/N=C(\N)COc1ccccc1	.	.	.	35.9	/	.
Cc1ccc(S(=O)(=O)N(C)C[C@H]2Oc3c(NC(=O)Nc4c(C)noc4C)cccc3C(=O)N([C@@H](C)CO)C[C@H]2C)cc1	.	/	/	/	.	.
O=C(CCCn1c(SCC(=O)NC2CCCCC2)nc2ccccc2c1=O)NCC1CCCO1 (stereo unspecified)	.	.	.	.	/	.
O=C(C[C@H]1CC[C@@H](NS(=O)(=O)c2ccc(F)cc2)[C@H](CO)O1)N1CCC(Cc2ccccc2)CC1	.	/	/	/	.	.
COc1ccc(-c2ccc(CCC(=O)O)n2NC(=O)c2cccs2)cc1	/	.	.	.	/	.
O=C(/C=C/c1ccc[nH]1)c1ccccc1	/	97	.	.	.	.
O=C(C[C@H]1C/C=C\C[C@H](Cc2ccc(F)cc2)C(=O)O[C@@H](c2ccccc2)CNC1=O)NCCO	.	.	.	22	.	.
Cc1ccccc1NC(=S)N1CCN(Cc2ccc3c(c2)OCO3)CC1	.	.	.	30.1	/	.
Cc1[nH]c2ccccc2c(=O)c1CN1CCCCCC1	.	.	.	.	.	.
COc1ccccc1N1CCN(CCN(C(=O)C2CCCCC2)c2ccccn2)CC1	.	97.1	.	.	.	.
CC(=O)C1=C(O)C(=O)N(c2ccc(Br)cn2)C1c1ccc(Br)cc1 (stereo unspecified)	.	97	.	.	.	.
CCNC(=O)C[C@@H]1CC[C@@H]2[C@H](COc3ccc(NC(=O)Nc4ccccc4F)cc3C(=O)N2C)O1	.	/	/	/	.	.
COc1ccc(-c2cnc(N)n2C)cc1	.	.	.	.	.	69
CCCNC(=O)C[C@@H]1CC[C@@H]2[C@@H](COc3ccc(NC(=O)Nc4ccccc4)cc3C(=O)N2C)O1	.	/	/	/	/	.
COc1ccc(NC(=O)Nc2ccc3c(c2)CC(=O)N([C@H](C)CO)C[C@H](C)[C@@H](CN(C)C(=O)Nc2ccc(F)cc2)O3)cc1	.	/	/	/	.	/
CCCCNC(=O)c1ccc(CS(=O)(=O)c2ccc(C)cc2)o1	.	79.0	.	.	.	.
CC1CCc2c(sc(/N=C/N(C)C)c2C#N)C1 (stereo unspecified)	/	.	.	.	.	.
O=C(Cn1c(NCCCCl)nc2ccccc21)c1ccccc1	.	.	.	31.2	.	.
CCS(=O)(=O)N[C@H]1CC[C@H](CC(=O)NCc2ccc(Cl)cc2)O[C@H]1CO	.	/	/	/	.	.
CN(C)c1ccc(NC(=O)N2CCOCC2)cc1	.	99	.	.	/	.

Source: PubChem BioAssay
